Where “and” joins values, the source holds several entries; their conditions need not be identical. Identical values can stand only once. Records with an inconclusive call do not appear. Calls of active or inactive are those of the source. The call rests on the fitted dose curve; in most records, active means well fitted cell-killing curve with a large enough effect; inconclusive means small, poorly fitted or top-dose-only effect, or effect the other way; inactive means flat fitted curve, though single readings scatter.
Potency means the concentration at half of the fitted maximal effect.

For this experiment, the system named is OV90. Kind of experiment: Primary qHTS to identify gynecologic anti-cancer compounds using libraries of approved drugs and bioactive compounds (AID 1345084). Further: nearly all actives have a fitted effect of over 55% in size. To be noted: Gynecologic cancer cell panel viability, ATPlite luminescence, 48 h; series mostly up to 57.5 µM. The procedure, abridged: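 Five-point cytotoxicity, 48 h drug exposure at 37 C, 5% CO2, on cells seeded 16 h beforehand. ATP content read by ATPlite luminescence.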
As for `COC(=O)Nc1ccc(-c2nc(N3CCOCC3)c3cnn(C4CCN(Cc5cccnc5)CC4)c3n2)cc1`, the Potency is 4.47 µM (active). As to `C=CC(=O)Nc1cc2c(Nc3ccc(F)c(Cl)c3)ncnc2cc1OCCCN1CCOCC1`, the Potency entry is “inactive”. As to `CC(C)(O)c1cc2nc(-c3cnc(N)nc3)nc(N3CCOCC3)c2s1`, the Potency was 2.82 µM (active). For the compound `COc1cc(C)c(Sc2cnc(NC(=O)c3ccc(CNC(C)C(C)C)cc3)s2)cc1C(=O)N1CCN(C(C)=O)CC1` (centres undefined), the Potency result was “inactive”. In the case of `Nc1ncnc2c1c(-c1cnc3[nH]ccc3c1)nn2C1CCCC1`, the Potency is 5.01 µM (active). In the case of `CCOC(=O)C1=C(C)NC2=C(C(=O)CC(C)(C)C2)C1c1ccc(-c2ccccc2)cc1` (centres undefined), the Potency entry is “inactive”. `Cc1cc(C(=O)N2CCN(c3cccc(Cl)c3)CC2)n(-c2ccccc2)n1`: the Potency entry is “inactive”. In the case of `CNC(=O)c1ccccc1Nc1nc(Nc2ccc(N3CCOCC3)cc2OC)ncc1Cl`, the Potency was 1 µM (active). As for `COC(=O)C1=C(C)NC(C)=C(C(=O)OCCN2CCN(C(c3ccccc3)c3ccccc3)CC2)C1c1cccc([N+](=O)[O-])c1` (centres undefined), the Potency result was “inactive”.

Regarding `COc1cc2c(Nc3ccc(NC(=O)c4ccccc4)cc3)ncnc2cc1OCCCN1CCOCC1`, the Potency is 25.1 µM (active). As for `CN1CCN(Cc2ccc(NC(=O)Nc3ccc(Oc4cc(NC(=O)C5CC5)ncn4)cc3)cc2C(F)(F)F)CC1`, the figure is 0.631 µM (active). Turning to `COc1cc2c(Oc3ccc(NC(=O)C4(C(=O)Nc5ccc(F)cc5)CC4)cc3F)ccnc2cc1OCCCN1CCOCC1`, the Potency was 12.6 µM (active). Regarding `Cc1nc(Nc2n[nH]c3c2CN(C(=O)N[C@H](CN(C)C)c2ccccc2)C3(C)C)c2sccc2n1`, the Potency was 1.58 µM (active). Regarding `Cc1[nH]nc2ccc(-c3cncc(OC[C@@H](N)Cc4ccccc4)c3)cc12`, the Potency is 3.55 µM (active).

For `Cn1cc(-c2ccncc2)c(-c2ccc(OCc3ccc4ccccc4n3)cc2)n1`, the Potency result was “inactive”. On to `C=CC(=O)Nc1cccc(Oc2nc(Nc3ccc(N4CCN(C)CC4)cc3)ncc2Cl)c1`, for which the Potency entry is “inactive”. As for `CC[C@@H]1C(=O)N(C)c2cnc(Nc3ccc(C(=O)NC4CCC(N5CCN(CC6CC6)CC5)CC4)cc3OC)nc2N1C(C)C` (some centres undefined), the figure is 15.8 µM (active) and 12.6 µM (active); as for `COc1ccc(OC)c(-c2nnc3ccc(-c4ccc(OC)c(O[C@@H]5CCOC5)c4)nn23)c1`, “inactive”. For the compound `CC1(C)CC(=O)c2c(C(F)(F)F)nn(-c3ccc(C(N)=O)c(NC4CCC(OC(=O)CN)CC4)c3)c2C1` (centres undefined), the Potency was 0.355 µM (active). As to `CNC(=O)CN1CCC(Oc2cc3c(Nc4cccc(Cl)c4F)ncnc3cc2OC)CC1`, the Potency entry was “inactive”. For the compound `CC(C)c1cc(-c2n[nH]c(=O)n2-c2ccc3c(ccn3C)c2)c(O)cc1O`, the Potency was 2.51 µM (active). Consider `O=C(Nc1nc2cccc(-c3ccc(CN4CCS(=O)(=O)CC4)cc3)n2n1)C1CC1`, for which the Potency result is “inactive”.

In the case of `O=C(Cc1ccc(-c2ccc(OCCN3CCOCC3)cc2)cn1)NCc1ccccc1`, the Potency is 2.82 µM (active). In the case of `CC(C)c1cc(C(=O)N2Cc3ccc(CN4CCN(C)CC4)cc3C2)c(O)cc1O`, the Potency was 0.501 µM (active).

These data come from PubChem BioAssay (NCATS).
